TIM10 inh: growth inhibitors of isogenic TIM10 control yeast, primary screen, counter-screen for tim10-1 yeast inhibitor project, luminescence, uHTS; AID 463195, 2010; hit rate 1.4% among 330,000; inhibition, % at 10 µM; S. cerevisiae TIM10 strain growth, BacTiter-Glo luminescence, 24 h;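 active = inhibition of 40% or more at the single tested concentration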;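 also: wild-type TIM10 isogenic control strain grown at permissive 25 °C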
tim23-1 inh: growth inhibitors of tim23-1 mutant yeast, primary screen, luminescence, uHTS; S. cerevisiae tim23-1 growth, BacTiter-Glo luminescence, 24 h; inhibition, % at 20 µM; hit rate 1.3% among 330,000;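 active = growth inhibition of the mutant yeast at or above 50%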;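 also: temperature-sensitive mutant grown at 25 °C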
NALP3 yeast inh: NALP3 inflammasome inhibitors in reconstituted yeast, primary screen, luminescence, uHTS; inhibition, % at 10 µM; hit rate 0.39% among 330,000; AID 2825, 2010; Yeast reconstituted NLRP3/ASC/caspase-1, beta-gal luminescence, 24 h;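 active = inhibition of 50% or more; inactive = inhibition below 50%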
NALP1 yeast inh: NALP1 inflammasome inhibitors in reconstituted yeast, colorimetric, S. cerevisiae, triplicate retest | hit rate 0.61% among 280,000 | inhibition, % at 10 µM | S. cerevisiae NALP1/ASC/caspase-1 growth, X-gal OD620, 72 h; in the data active = inhibition mostly above about 24%, no sharp cut-off; inactive = mostly below about 32%
tim10-1 inh: growth inhibitors of tim10-1 mutant yeast, primary screen, luminescence, uHTS | S. cerevisiae tim10-1 ts strain growth, BacTiter-Glo, 24 h | hit rate 2.2% among 330,000 | AID 463190, 2010 | inhibition, % at 20 µM;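 active = inhibition of at least 40%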;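 also: mutant grown at 25 °C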
tim10-1 confirm: growth inhibitors of tim10-1 mutant yeast, confirmation, single concentration, luminescence, S. cerevisiae; shares compounds with tim10-1 inh; S. cerevisiae tim10-1 ts strain growth, BacTiter-Glo, 24 h; inhibition, % at 20 µM; hit rate 56% among 7,400; AID 463213, 2010;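 active = inhibition of yeast growth at or above a set limit in either of two repeat tests at 20 µM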;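 also: tim10-1 mutant grown at permissive 25 °C to find synthetic lethal compounds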
TIM10 conf: growth inhibitors of wild-type TIM10 yeast, confirmation, counter-screen for tim10-1 synthetic lethality project, single concentration, luminescence, S. cerevisiae; shares compounds with TIM10 inh; S. cerevisiae tim10 strain growth, BacTiter-Glo luminescence, 24 h; inhibition, % at 10 µM; hit rate 63% among 4,600; AID 463215, 2010;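 active = inhibition of yeast growth at or above a set limit in either of two replicates at 10 µM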; also: this counterscreen used the strain with wild-type TIM10
tim23-1 conf: tim23-1 mutant yeast growth inhibitors, confirmation, luminescence, single concentration. shares compounds with tim23-1 inh. S. cerevisiae tim23-1 growth, BacTiter-Glo luminescence, 24 h. inhibition, % at 20 µM. hit rate 83% among 4,400;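 active = inhibition above about 39% in either of two replicate wells at 20 µM, limit read from the data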;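 also: temperature-sensitive tim23-1 mutant grown at 25 °C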
Of the large screens only hits and unclear results are named; the others gave an inactive call (follow-up assays come after a bar, where shown). This is a sample that favours compounds with a hit; in the whole collection about 4% have one here.

CCOc1ccccc1NC(=O)Nn1cnnc1	none
CN(C(=O)/C=C/c1ccc([N+](=O)[O-])s1)c1ccccc1	TIM10 inh 43, tim23-1 inh 53, tim10-1 inh 45 | tim10-1 confirm 59 | TIM10 conf 49 | tim23-1 conf 50
O=C(NCCc1nnc2ccc(N3CCCC3)nn12)c1ccccc1	none
Cc1ccc(C(=O)O/N=C(\N)c2ccccc2)c(Cl)c1	TIM10 inh 74.4, tim23-1 inh 83.1, tim10-1 inh 71.2 (no result: NALP1 yeast inh) | tim10-1 confirm 59.3 | TIM10 conf 80.8 | tim23-1 conf 86.0
O=C(N/N=C/c1cc(Cl)cc([N+](=O)[O-])c1O)c1cc(-c2ccccn2)nc2ccccc12	tim23-1 inh 51, tim10-1 inh 45 (no result: NALP1 yeast inh) | tim10-1 confirm inactive | tim23-1 conf inactive
Cc1nc(N)sc1-c1csc(N(C)c2ccc(O)cc2)n1	none
N/C(=N\OC(=O)c1cccs1)c1ccccc1	TIM10 inh 69.8, tim23-1 inh 71.1, tim10-1 inh 65.1 | tim10-1 confirm 62.6 | TIM10 conf 36.0 | tim23-1 conf 67.2
CC1CCCN(C(=O)c2ccc(Br)c(S(=O)(=O)N3CCOCC3)c2)C1 (stereo not given)	none (no result: NALP1 yeast inh)
Cc1cc(C)n(/N=C/c2cc(Cl)cc(Cl)c2O)c(=O)c1	tim23-1 inh 61, tim10-1 inh 48 | tim10-1 confirm inactive | tim23-1 conf 72
CC1CCc2nc(NC(=O)CN3CCN(c4ccc(F)cc4)CC3)sc2C1 (stereo not given)	tim23-1 inh 55, tim10-1 inh 51 | tim10-1 confirm inactive | tim23-1 conf inactive
Oc1ccc(Cl)cc1/C=N/c1nccs1	tim23-1 inh 55, tim10-1 inh 45 | tim10-1 confirm 44 | tim23-1 conf inactive
N#C/C(=C\c1ccncc1)c1nc2ccccc2o1	TIM10 inh 42, tim23-1 inh 72, tim10-1 inh 56 | tim10-1 confirm 43 | TIM10 conf 34 | tim23-1 conf 61
Cc1cccc(NS(=O)(=O)c2ccc(-c3cnc(C4CC4)o3)cc2)c1C	tim23-1 inh 68.9, tim10-1 inh 58.5 | tim10-1 confirm 51.6 | tim23-1 conf 51.7
CC(=O)Nc1ccc(N2CCOCC2)c([N+](=O)[O-])c1	none
CCOC(=O)C1(Cc2ccc(Cl)cc2)CCN(C(C)Cc2ccc(O)c(OC)c2)CC1 (stereo not given)	none
O=C1/C(=C/c2cccnc2)CC/C1=C\c1cccnc1	none
CCOCCCNC(=O)/C(C#N)=C/c1ccc(Cl)c([N+](=O)[O-])c1	TIM10 inh 66, tim23-1 inh 86, tim10-1 inh 47 | tim10-1 confirm 73 | TIM10 conf 82 | tim23-1 conf 88
c1ccc(Oc2nc(Oc3ccccc3)nc(N3CCOCC3)n2)cc1	none
Oc1c(Br)cc(Cl)cc1C=Nc1ccccc1Br	tim23-1 inh 84.1, tim10-1 inh 45.9 | tim10-1 confirm inactive | tim23-1 conf 78.7
O=C(COC(=O)c1nc(Cl)ccc1Cl)NC1CCCCC1	none (no result: NALP1 yeast inh)
CCCCCOc1ccc(NC(=O)CSc2cccc3cccnc23)cc1	none
CCn1c(C)nc2cc(C(=O)N/N=C/c3ccc(N4CCOCC4)cc3)ccc21	none
CC(C)(C)N=Cc1c(O)ccc2oc3c(c12)CCCC3	tim23-1 inh 63, tim10-1 inh 41 | tim10-1 confirm 33 | tim23-1 conf 64
COc1cc(C2C(C#N)=C(N)Oc3cc4c(cc32)OCO4)cc(OC)c1OC (stereo not given)	none

Compound activity as filed in PubChem.
